Screen size: about 96,000 compounds; about 20,000 (21%) were called active. A selection follows. A number with no mark means an inactive call.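 Rule for the calls: active = CYP2C19 inhibition above a set limit at 5 µM in the primary screen (cut at about 50% in these data); inactive = the rest.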

For the experiment, the target named is Cytochrome P450 2C19 (Homo sapiens) (UniProt P33261). The experiment can be described thus: blockers of cytochrome P450 2C19 activity – biochemical, luminescence, ADME assay, primary screen (AID 778).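 Note: plate controls were negative control wells for no effect and 2.5 mM tranylcypromine positive control for full effect.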 To be noted: CYP2C19 Supersomes, luciferin-H EGE luminescence, 30 min; at 5 µM; stronger effect = higher value.
Sequence of Cytochrome P450 2C19 (Homo sapiens) (P33261 whole entry, looked up): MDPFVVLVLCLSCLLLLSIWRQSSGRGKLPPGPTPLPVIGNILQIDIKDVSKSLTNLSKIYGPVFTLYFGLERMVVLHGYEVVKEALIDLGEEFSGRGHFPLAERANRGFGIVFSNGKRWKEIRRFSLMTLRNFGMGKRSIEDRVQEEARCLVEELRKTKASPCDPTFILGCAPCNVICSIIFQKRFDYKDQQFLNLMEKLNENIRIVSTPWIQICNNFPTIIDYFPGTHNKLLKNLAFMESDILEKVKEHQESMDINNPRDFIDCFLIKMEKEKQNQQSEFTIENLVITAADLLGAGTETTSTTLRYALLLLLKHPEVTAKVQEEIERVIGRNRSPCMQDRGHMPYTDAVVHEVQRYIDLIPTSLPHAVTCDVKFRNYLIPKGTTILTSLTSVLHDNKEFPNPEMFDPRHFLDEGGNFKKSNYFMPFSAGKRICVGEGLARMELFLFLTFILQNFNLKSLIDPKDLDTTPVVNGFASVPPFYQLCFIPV
For `Cc1ccc(S(=O)(=O)N(CC(=O)NCCSC2CCCCC2)c2ccccc2F)cc1`, the inhibition was -4.4%.
Consider `CC(C)CCSc1ncnc2c1oc1nc3c(cc12)COC(C)(C)C3`, for which the inhibition was -1.7%.
To `CCCCCOC(=O)NCCOC(=O)Nc1ccc(C(=O)OCC)cc1` belongs 4.4%; to `CCc1ccc(-c2cc(C(=O)NCc3ccco3)c3ccccc3n2)s1`, 11.6%; to `COc1ccc(CNC(=O)CCn2cccc2)cc1`, 35%.
Regarding `CCC(c1nnnn1Cc1ccco1)N(Cc1cc2cc(OC)ccc2[nH]c1=O)C1CCCCC1` (stereo not drawn), the inhibition is 53.6% (active).
To `CC(=O)Nc1cccc(-c2csc(Nc3cccc(C)n3)n2)c1` belongs 5.7%.
Turning to `Cc1ccc2c(c1)-c1c(ssc1=S)C(C)(C)N2C(=O)CN1C(=O)c2ccccc2C1=O`, the inhibition is 25.1%.
On to `Oc1ccc(Cl)cc1/C=N/c1nc2ccccc2[nH]1`, for which the inhibition is -20.9%.
In the case of `Cc1ccc(S(=O)(=O)N/N=C\c2cc3c(cc2[N+](=O)[O-])OCO3)cc1`, the inhibition was -11%.
To `O=C1CCCc2c1nc(-c1cccc(Cl)c1)n2O` belongs -3.8%; to `COC(=O)c1[nH]c2ccccc2c1NS(=O)(=O)c1ccc(OC)cc1OC`, 89.7% (active).
With `COC(=O)CSc1nc(C2CC2)nc2ccccc12`, the inhibition is 63.2% (active).
With `CCCNC(=O)C1CC(=O)N(c2ccc(OCC(=O)Nc3cccc(C)c3C)cc2)C1` (stereo not drawn), the inhibition is -17.2%.
With `Cc1ccc(S(=O)(=O)Nc2nc(C)cc(-n3nc(C)cc3C)n2)cc1`, the inhibition is 22%.
Under `Cc1nn(Cc2ccccc2Cl)c(C)c1NC(=O)Cn1nc([N+](=O)[O-])c(Cl)c1C` stands 0.1%.
Under `CCOc1ccc(NC(=O)CSc2nc3c(c(=O)n2-c2ccccc2OC)SCC3)cc1` stands 37.5%.
To `Cc1c(CCO)c(=O)[nH]n1C(=O)c1c(F)cccc1F` belongs 10%; to `COc1cc(C2C(C(=O)c3sc(C)nc3C)=C(O)C(=O)N2CCN(C)C)cc(OC)c1OC` (stereo not drawn), 76.7% (active); to `C=CCn1c(Cn2nnc3ccccc32)nnc1SCC(=O)N/N=C/c1cc(Br)cc(OC)c1O`, 22.7%.
Consider `COc1ccc(C2SCCN2S(=O)(=O)c2ccccc2)cc1OC` (stereo not drawn), for which the inhibition was 48.2%.
To `Cc1cc(C)n(C(=O)c2ccc(C)c(S(=O)(=O)N3CCOCC3)c2)n1` belongs 68.7% (active).
To `COc1ccccc1NC(=O)[C@H](COCc1ccccc1)NC(=O)OC(C)(C)C` belongs 54.6% (active).
For `O=C(O)c1cccc2c1C(=O)N(C1CCCCC1)C2`, the inhibition was -19.3%.
Under `CN1CCN(CC(=O)C23CC4CC(CC(C4)C2)C3)CC1` stands 12%; under `CC(C)CCNC(=O)C(C)N(C(=O)Cn1nnc(-c2ccc(F)cc2)n1)C1CCCC1` (stereo not drawn), 78.7% (active); under `COCCCn1c(Cc2csc(Nc3cccc(Cl)c3)n2)nnc1SCC(=O)OC1CCCCC1`, 27.4%.
For the compound `O=C(NC1CCC(O)CC1)c1ccc(S(=O)(=O)NCc2ccco2)cc1` (stereo not drawn), the inhibition was -9%.
In the case of `COc1ccc(N2C(=O)c3cccc4cccc(c34)C2=O)nn1`, the inhibition is -8.5%.
Consider `COc1ccc(N2C(=O)C3CCCN3C2c2cc(OC)c(OC)cc2OC)cc1` (stereo not drawn), for which the inhibition is -12.2%.
In the case of `CN(C(=O)c1ccccn1)c1nnc(-c2ccccn2)s1`, the inhibition was 1.1%.
On to `CCc1nnc(NC(=O)c2nc3nccc(C)n3n2)s1`, for which the inhibition was 0.6%.
On to `Cc1ccc(/C=N\n2c(-c3ccccc3)n[nH]c2=S)s1`, for which the inhibition was 4.8%.
In the case of `CC(Cc1cccs1)NC(=O)NC1CCCCC1` (stereo not drawn), the inhibition is 21%.
Under `CC(C(=O)N1CCOCC1)N1c2cccc3cccc(c23)S1(=O)=O` (stereo not drawn) stands 80.5% (active).
Take `CC1=NC2(CCCc3c2no[n+]3[O-])N(O)C1(C)C` (stereo not drawn): the inhibition was -17.9%.
Under `Cc1ccc(Cn2c(NC(=O)c3ccco3)nc3ccccc32)cc1` stands -9.7%.
As to `COc1ccc(NC(=O)C(NC(C)=O)C(=O)NCc2ccccc2Cl)cc1` (stereo not drawn), the inhibition is 12.9%.
Under `O=C(O)c1ccc(NS(=O)(=O)c2cccc3nsnc23)cc1` stands 2%.
Under `CCC1(C)Cc2c(sc3[nH]c(=S)n(Cc4ccccc4)c(=O)c23)CO1` (stereo not drawn) stands 9.8%; under `COc1ccc(NC2CC(=O)N(C)C2=O)cc1` (stereo not drawn), -10.3%; under `CC1(C)Cc2c(sc3nc(SCC(=O)NCc4ccccc4)n(-c4ccccc4)c(=O)c23)CS1`, 1.8%.
To `Cn1c(=O)cc(OCCCC(=O)N2CCN(Cc3ccc4c(c3)OCO4)CC2)c2ccccc21` belongs 36.7%.
On to `Cc1ccc(C2CC(c3cccc(C)c3)n3nc(N)nc3N2)cc1` (stereo not drawn), for which the inhibition was 45.1%.
Consider `O=C(/C=C/Sc1ncn[nH]1)c1ccc(Cl)cc1`, for which the inhibition was 38.2%.
To `CCn1nnc(NC(=O)c2c(OC)cccc2OC)n1` belongs -17.4%; to `N#CC1=C(N)Oc2n[nH]c(CSc3ccccc3)c2C12C(=O)Nc1ccccc12` (stereo not drawn), 0.5%.
To `Cc1ccc(-c2csc(N(Cc3ccco3)C(=O)c3cccs3)n2)cc1` belongs 68.5% (active); to `CCOC(=O)c1[nH]c2ccc(OC)cc2c1NC(=O)CCN1CCN(Cc2ccccc2)CC1`, 32.7%; to `C#CCN(N(C)c1ncc(C(F)(F)F)cc1Cl)S(=O)(=O)c1ccc2ccccc2c1`, 94.5% (active).
As to `CCOC(=O)CSc1nnc(CNC(=O)c2cccs2)n1-c1cc(OC)ccc1OC`, the inhibition was 58.2% (active).
With `Cc1cccc(N2CCN(C(=O)CN(C)S(=O)(=O)c3ccc4c(c3)CCC(=O)N4)CC2)c1C`, the inhibition is 6.3%.
For `O=C(c1ccc2c(c1)N(Cc1ccc(F)cc1)C(=O)CS2)N1CCOCC1`, the inhibition was 23.9%.
Under `Oc1ccc(CNc2ccccc2O)cc1` stands 22%; under `O=S(=O)(c1cccs1)N1CCN(Cc2ccccc2)CC1`, 98.1% (active).
To `O=C1CCCC2=C1C(c1ccccc1)n1c(s/c(=C/c3cccc(F)c3)c1=O)=N2` (stereo not drawn) belongs 34.6%; to `CCOc1ccccc1C(=O)NCc1ccco1`, 14.6%.
For `COC(=O)c1ccc(CSc2ccc3nnc(-c4ccccc4)n3n2)o1`, the inhibition was 63.7% (active).
For the compound `C=CCn1c(CSc2nc3ccccc3s2)nnc1SCC(=O)NCc1ccco1`, the inhibition is 24.8%.
To `O=C(Nc1ccc(Cl)cn1)c1cnn2cccnc12` belongs 0.1%; to `Cc1csc(=NC(=O)c2ccccc2)n1CCO`, 49.7%.
Under `CCCNc1ncnc2sc(C)c(C)c12` stands 29.6%; under `CCOc1ccc(Cn2nnc(C(=O)Nc3ccc(OC)cc3OC)c2N)cc1`, -21.9%.

As usually defined, the inhibition is the relative decrease from the control value, in per cent.

Source of the values: PubChem BioAssay AID778 (Sanford-Burnham Center for Chemical Genomics, 2007).
